Screens: PubChem BioAssay, Center for Chemical Genomics, University of Michigan
In the library only some 0.93% were active in any assay of this set; here they are far more common.
TAR Tat displ – TAR RNA-Tat peptide displacers, HIV-1, primary screen, biochemical, FRET, FAM/TAMRA-labeled Tat. HIV-1 TAR RNA, Tat peptide displacement FRET; stronger effect = higher value. z-score (test concentration not listed). hit rate 0.6% among 100,000. AID 1259389, 2018; active = z-score of 3 or more in at least 2 runs
CDC25B-CDK2 inh – primary biochemical HTRF screen for blockers of M-phase inducer phosphatase 2 binding to CDK2/cyclin A | P30305+P24941 | HTRF CDC25B-CDK2/CyclinA binding, anti-His/anti-Flag; stronger effect = higher value | z-score (test concentration not listed) | hit rate 0.72% among 94,000 | AID 1259370, 2018; in the data active = z-score above about 3.2
* hit, by the source's call; / = not tested or not shown; ! = repeats disagree.

SMILES	TAR Tat displ	CDC25B-CDK2 inh
COc1ccc([C@@H]2CC(=O)c3c(O)cc(O[C@@H]4O[C@H](CO)[C@@H](O)[C@H](O)[C@H]4OC4O[C@@H](C)[C@H](O)[C@@H](O)[C@H]4O)cc3O2)cc1O (some centres not stated)	4.4*	/
O=C(Nc1cccc2cccnc12)c1ccco1	-0.13	5.6*
CCOC(=O)c1oc2c(c1C)C(=O)CCC2	1.5	-0.85
Cc1n[nH]c(C)c1Nc1nc(-c2ccccc2)cs1	0.11	1.1
Cc1ccc2c(c1)c1c(n2C)C(=O)CCC1	/	0.29
CCCCOC(=O)c1c(N)n(-c2ccccc2OC)c2nc3ccccc3nc12	/	1.6
CCOC(=O)C(=O)CC(=O)c1ccc2c(c1)OCCO2	0.61	0.5
Cc1cc(C)c2c(=O)cc(C(=O)Nc3sc4c(c3C(=O)NCc3ccco3)CCC4)oc2c1	2	4*
CC(C)Cn1cc(NC(=O)NCCCN2CCCC2)c2ccccc2c1=O	1	/
CCNC(=O)c1c(NC(=O)Cc2coc3cc(C)cc(C)c23)sc2c1CCCC2	0.44	-2.2
CCC(C)NC(=O)c1ccc2c(c1)N=C(C)c1cc(C)ccc1S2 (configuration not stated)	5.9*	-1.9
Cc1cc(O)c2c(c1)C(=O)c1cc(O)cc(O)c1C2=O	1.9	-1.2
Cc1[nH]c2ccc(-c3nnc(SC(C)C(=O)Nc4ccc5c(c4)OCCO5)o3)cc2c1C (configuration not stated)	-2.1	0.43
COc1ccc2nc(NC(=O)Nc3cc(Cl)c(OC)cc3OC)sc2c1	5.3*	1.3
COc1ccc(N2CSC3=C(C#N)C(c4cccc(OC)c4OC)CC(=O)N3C2)c(OC)c1 (configuration not stated)	-0.92	5.7*
CCCc1ccc(-c2ccc(C(N)=O)cc2)cc1	/	-1.1
Cc1ccnc(N2C(=O)c3ccccc3C2Nc2ccccc2)c1 (configuration not stated)	1.2	0.36
COCCNC(=O)C1=CC(c2cccs2)=NS(=O)(=O)N1C	1.4	-1.4
C=C(C)CC(NC(C)c1ccccc1)c1ccco1 (configuration not stated)	-0.33	-0.1
CC(C)Nc1cc(N2CCN(C)CC2)c2noc3c2c1C(=O)c1ccccc1-3	9.7*	1.5
Cc1nc2cc3nc(C)sc3cc2s1	/	1.4
CCCn1c(NCc2ccco2)nc2ccccc21	1	-0.65
Cc1nn2c(=O)cc(CSCc3ccccc3)nc2s1	-1.3	-2.7
COC(=O)c1nnc2c(-c3ccc(OC)cc3)c(C)nn2c1C	-0.01	-1.1
Cc1ccc(CN(C)CCc2ccccn2)cc1	0.71	0.08
SMILES	TAR Tat displ	CDC25B-CDK2 inh
Cc1oc(-c2ccc(Cl)cc2)cc1-c1nn2c(-c3ccco3)nnc2s1	1.4	-1.3
CCN(CC#CC(O)(c1ccccc1)C1CCCC1)C(C)C (configuration not stated)	0.06	-1.3
Cc1cc2c3c([nH]c2cc1S(=O)(=O)NC1CC1)CCCC3=O	2	/
Cc1ncc(COP(=O)(O)O)c(C=Nc2ccc3ccccc3c2)c1O	/	14*
CCOC(=O)C1=CS/C(=C2/C(=S)C(C)(C)Nc3cc(C)ccc32)S1	1	-3.3
CC(O)c1nc2ccccc2[nH]1 (configuration not stated)	/	-0.4
CCOc1cc(C2CC(=O)Nc3nc(SC)[nH]c(=O)c32)ccc1O (configuration not stated)	1.8	-2.5
Cc1c(C(=O)O)sc2ncnc(NCCc3ccco3)c12	0.32	/
O=C(Nc1cccc(C(=O)Nc2ccc(S(=O)(=O)O)c3cc(S(=O)(=O)O)cc(S(=O)(=O)O)c23)c1)Nc1cccc(C(=O)Nc2ccc(S(=O)(=O)O)c3cc(S(=O)(=O)O)cc(S(=O)(=O)O)c23)c1	/	4.6*
Cn1cnc2cc(Nc3nnc(-c4ccc(Cl)cc4)c4ccccc34)ccc21	/	-0.73
CCOC(=O)N1CCc2c(sc(N)c2C#N)C1	/	5.7*
O=C(Nc1cccc2nsnc12)c1nc(-n2cnnc2)ccc1Br	2.5	/
CN(C)CCN(Cc1ccccc1)c1ccccn1	-1.2	/
CCN(CC)CCCn1c(C)c(C)c2c1ncn1nc(-c3ccc(Cl)cc3)nc21	0.91	-0.97
Cc1ccc(C)c(CN2CCC(CNS(=O)(=O)c3cnc[nH]3)CC2)c1	1.1	/
C=CCNc1nc2c3ccccc3n(C(C)=O)c2s1	2.1	-2.2
CC1CC(C)CN(c2cc(NCC(=O)O)c3c4c(onc24)-c2ccccc2C3=O)C1 (configuration not stated)	-5.8	12*
O=C(NCc1ccccc1)Nc1ccc2snnc2c1	1.1	11*
CCOC(=O)C(C)c1nc2ccccc2[nH]c1=O (configuration not stated)	/	-0.92
O=C(O)CCc1nc2ccc(C(=O)O)cc2[nH]1	0.63	0.54
CCOc1ccc(CN(CCc2ccc3c(c2)OCO3)Cc2cccnc2)cc1	0.9	16*
CCc1ccc(C2CC(=O)Nc3c2c(C)nn3-c2nncc(-c3ccc(F)cc3)n2)cc1 (configuration not stated)	1.6	-1.4
CC(C)OCCCNc1nc2c(S(=O)(=O)c3ccc(Cl)cc3)nnn2c2ccsc12	1.1	/
CCN1CCN(C(=O)c2c(C)oc3ncnc(N4CCCCC4)c23)CC1	-0.83	/
O=C(c1ccccc1)N1c2ncnn2C2(CCCCC2)[C@@H]2CCCC[C@@H]21	2.8	-1.4
SMILES	TAR Tat displ	CDC25B-CDK2 inh
COc1ccc(-c2noc(-c3nnn(-c4ccc(OC)cc4)c3N)n2)cc1	1	/
COC(=O)c1[nH]c2sc3c(c2c1-n1cccc1)CCCC3	1.6	13*
CSc1cccc(NC(=O)C2CC3CSCN3C23C(=O)N(C)c2ccccc23)c1 (configuration not stated)	1.1	/
Nc1ccc2nc(SCC(=O)c3ccc(Br)cc3)sc2c1	-1.4	-4.4
COCCn1c(C)nc2c(sc3nc4c(cc32)COC(C)(C)C4)c1=O	0.94	/
CC1CCC(NC(=O)C2(C)Cn3c(cc4occc43)C(=O)N2C2CCC(C)CC2)CC1 (configuration not stated)	5.4*	/
Cc1ccc(-n2ncc3c(N4CCCC4)ncnc32)cc1Cl	1.5	/
CC(=O)Oc1ccc(-c2nc3ccc(C(=O)O)cc3s2)cc1	2.6	-1.6
COc1ccc(Oc2nc(N3CCCC3)c(Cl)c3c2N(CC2CCCO2)CCS3(=O)=O)cc1 (configuration not stated)	-1.2	9.4*
C[C@](N)(Cc1ccc(O)c(O)c1)C(=O)O	26*	0.01
COc1ccc(OC)c(CN2CCN(Cc3ccc4c(c3)OCO4)CC2)c1	0.34	-0.45
COc1ccc(CCn2c(C)c3c(C)nn4cc(C)cc4c3c2C)cc1OC	15*	3.5
CCOC(=O)c1ccc(N2CCCCC2)c(N)c1	/	-0.16
Cc1ccccc1N1CSC2=C(C#N)C(c3cccs3)CC(=O)N2C1 (configuration not stated)	0.89	5.1*
ON=C(c1nc2ccccc2[nH]1)c1nc2ccccc2[nH]1	/	2.4
NC(=O)c1nc(Nc2ccccc2)sc1NC(=O)Cc1cccs1	-0.59	/
COC(=O)[C@@]1(C)CC[C@]2(C)CC[C@]3(C)C(=CCC4[C@@]5(C)CCC(O)C(C)(C)C5CC[C@]43C)C2C1 (some centres not stated)	/	5.2*
Cc1ccc(-c2ccccc2)n1-c1cccnc1	1.1	17*
